From the supplement of paper PMC6555819

Tests used:
Assay in all cases: PBM binding z-score (relative to random genomic background probes); higher = stronger binding; sequences stand for … in GC…GCGATTGACAGCGTAGAATGAAGG
[1] = test system: FXR:RXRa (NR concentration 270 nM, RXRa partner concentration 90 nM)
Method in brief: (§1)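 Probes were double-stranded and carried 34-nt variable regions with direct-repeat seeds, single-nucleotide variants, half-site ablations and random human genomic background sequences, printed on custom Agilent 4×180K protein-binding microarrays. Arrays were incubated 1 h with ligand-free nuclear receptor dimers in PBS pH 7.4, 2% milk, 0.02% Triton X-100, 1 mM DTT, 0.2 mg/mL BSA and 0.4 mg/ml salmon testes DNA. Antibodies against each partner (one per run) detected binding, and scanned fluorescence was regression-normalized. Binding z-scores use the random background probes as reference.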

[2] = test system: LXRa:RXRa (NR concentration 270 nM, RXRa partner concentration 90 nM)
Method in brief: as §1

[3] = test system: LXRa homodimer (NR concentration 270 nM)
Method in brief: as §1

[4] = test system: LXRb:RXRa (NR concentration 270 nM, RXRa partner concentration 90 nM)
Method in brief: as §1

[5] = test system: LXRb homodimer (NR concentration 270 nM)
Method in brief: as §1

[6] = test system: PPARa:RXRa (NR concentration 270 nM, RXRa partner concentration 90 nM)
Method in brief: as §1

[7] = test system: PPARg:RXRa (NR concentration 180 nM, RXRa partner concentration 90 nM)
Method in brief: as §1

[8] = test system: PPARg:RXRa 270nM:90nM, anti-RXR (NR concentration 270 nM, RXRa partner concentration 90 nM)
Method in brief: as §1

[9] = test system: PPARg:RXRa 30nM:10nM, anti-RXR (NR concentration 30 nM, RXRa partner concentration 10 nM)
Method in brief: as §1

[10] = test system: PPARg:RXRa 90nM:30nM, anti-RXR (NR concentration 90 nM, RXRa partner concentration 30 nM)
Method in brief: as §1

[11] = test system: PPARg:RXRa DBDmut IVT, anti-RXR (DBD mutation: RXRa K156A/R161A, NR concentration 270 nM, RXRa partner concentration 90 nM)
Method in brief: as §1

[12] = test system: PPARg:RXRa IVT, anti-PPARg (NR concentration 270 nM, RXRa partner concentration 90 nM)
Method in brief: as §1

[13] = test system: PPARg DBDmut:RXRa IVT, anti-PPARg (DBD mutation: PPARg1 K132A/R137A, NR concentration 270 nM, RXRa partner concentration 90 nM)
Method in brief: as §1

[14] = test system: PPARg DBDmut IVT, anti-PPARg (DBD mutation: PPARg1 K132A/R137A, NR concentration 270 nM)
Method in brief: as §1

[15] = test system: PPARg homodimer (NR concentration 180 nM)
Method in brief: as §1

[16] = test system: PXR:RXRa (NR concentration 270 nM, RXRa partner concentration 90 nM)
Method in brief: as §1

[17] = test system: PXR homodimer (NR concentration 270 nM)
Method in brief: as §1

[18] = test system: RARa:RXR (NR concentration 270 nM, RXRa partner concentration 90 nM)
Method in brief: as §1

[19] = test system: RARa homodimer (NR concentration 270 nM)
Method in brief: as §1

[20] = test system: RARb:RXRa (NR concentration 270 nM, RXRa partner concentration 90 nM)
Method in brief: as §1

Sequence | PBM binding z-score [1] | PBM binding z-score [2] | PBM binding z-score [3] | PBM binding z-score [4] | PBM binding z-score [5] | PBM binding z-score [6] | PBM binding z-score [7] | PBM binding z-score [8] | PBM binding z-score [9] | PBM binding z-score [10] | PBM binding z-score [11] | PBM binding z-score [12] | PBM binding z-score [13] | PBM binding z-score [14] | PBM binding z-score [15] | PBM binding z-score [16] | PBM binding z-score [17] | PBM binding z-score [18] | PBM binding z-score [19] | PBM binding z-score [20]
CAAACTAGGTGAAGAGGTCAAAGTCCGCTTCCCG | 4.89 | 4.87 | 4.29 | 4.34 | 0.798 | 5.95 | 8.28 | 7.03 | 5.27 | 7.36 | 7.18 | 7.52 | 2.35 | 2.46 | 2.49 | 5.31 | 1.58 | 5.42 | 0.811 | 4.19
TCTTGTCGATCAATAGAGGTTAAGAAAGTGCGCT | 0.786 | 3.69 | 0.541 | 1.92 | 0.134 | 1.97 | 0.144 | 1.76 | 2.67 | 1.98 | 1.37 | 0.566 | 1.29 | 0.928 | 0.669 | 2.97 | 0.471 | 1.82 | -0.217 | 1.09
ATATATAGGTTATCGGGTCATTCAGTTTGCGCAT | 3.94 | 3.78 | 2.66 | 3.46 | 2.07 | 5.17 | 7.65 | 6.52 | 4.09 | 6.01 | 7.55 | 7.39 | 3.48 | 3.64 | 4.29 | 3.91 | 8.17 | 4.26 | 3.1 | 2.96
AATACAGGGTCATCGTAGGCCAGGGTACGCACAG | 7.02 | 6.11 | 2.59 | 4.52 | 1.33 | 5.71 | 6.91 | 6.06 | 2.54 | 4.9 | 2.56 | 4.25 | 1.78 | 1.18 | 4.25 | 4.84 | 0.528 | 5.17 | 1.22 | 4.32
TCTAGTTGGGCAAAGGTCACACACTCGAAATGCG | 5.48 | 5.45 | 3.14 | 5.08 | 0.789 | 6.58 | 10.4 | 9.73 | 9.07 | 10.3 | 2.75 | 5.71 | 0.687 | 1.14 | 5.11 | 5.64 | 1.26 | 6.56 | 2.44 | 5.1
CGAACTAGGTCATAGACAGGACAGTGAATAGTAA | 3.32 | 2.16 | 0.422 | 1.64 | -0.534 | 4.33 | 7.56 | 6.26 | 3.94 | 5.68 | 7.81 | 8.39 | 2.54 | 1.39 | 1.46 | 1.43 | 0.213 | 2.07 | 0.165 | 3.55
GCTGCTAGGTCCGGTTGGTCAGCTAACGGGTACG | -0.467 | -0.521 | -0.707 | -1.05 | -0.916 | -0.619 | -0.571 | -0.342 | -0.72 | -0.851 | -0.426 | -0.34 | -1.47 | -1.49 | -1.32 | -0.574 | -0.913 | -0.552 | -1.7 | 0.0828
CCTACTGGGCCAAAAAGGTCATTGAAGCCGATAA | 3.74 | 4.35 | 2.77 | 4.22 | 0.158 | 4.79 | 3.38 | 4.24 | 1.31 | 3.47 | 3.62 | 3.97 | -0.352 | -0.851 | 3.29 | 4.73 | 3.09 | 5.39 | 1.5 | 4.06
GCTTATAGGTAATACAAGGTGAAAGTCCGATTGT | 0.773 | 2.61 | 0.251 | 0.934 | -0.275 | 1.5 | 0.93 | 1.22 | 0.379 | 0.916 | 3.24 | 2.78 | 1 | 1.03 | 0.685 | 0.829 | 0.193 | 1.93 | 1.06 | 0.613
TCTAGTTGGTCACGCAGGTCACACACGACGGGTA | 1.94 | 1.98 | 1.08 | 2.09 | 0.279 | 2.87 | 2.09 | 2.99 | 3.37 | 2.92 | 2.32 | 3.48 | 0.238 | 1.23 | 1.91 | 2.72 | 0.544 | 3.15 | 1.14 | 3.05
ATCCAAAGGTCGAAGGTGAGTATACCCACCCGAA | 5.05 | 4.12 | 0.34 | 3.2 | 0.577 | 4.95 | 5.19 | 5.37 | 2.53 | 4.33 | 0.6 | 2.51 | 0.413 | 0.999 | 2.58 | 3.26 | 0.0246 | 4.54 | 0.353 | 3.97
TCATATAGGTAATACAGCTGAAAGTCGGCATCTA | 0.752 | 0.674 | -0.0282 | 0.475 | 0.431 | 1.14 | 0.839 | 2.26 | 3.95 | 3.15 | 4.01 | 1.94 | 0.896 | 1.18 | 1.1 | 0.684 | -0.0774 | 0.947 | 0.987 | 0.188
TCATATAGGTAAACAGGTAAAAGTCCGTAAGTTA | 1.11 | 1.14 | 0.519 | 0.863 | 0.214 | 1.98 | 2.49 | 3.29 | 4.26 | 3.85 | 4.45 | 3.81 | 1.35 | 1.75 | 0.996 | 0.894 | 0.723 | 1.14 | 1.5 | 0.628
AGTCAAAGTTCAGGACGAGGTTACGTAAAGCACG | 4.83 | 4.65 | 2.06 | 2.7 | 0.273 | 3.73 | 5.02 | 4.89 | 2.32 | 4.2 | -0.0298 | 2.22 | 0.501 | 0.266 | 2.73 | 4.73 | 2.59 | 4.38 | 1.13 | 4.46
